# Measured values reported in PubChem BioAssay.
# The source made the active and inactive calls.
# Tested on: Sonic hedgehog protein (Shh)
# Assay: small-molecule binders of Shh protein, primary screen, biochemical, small-molecule microarray, 635/667 nm fluorescence (AID 1151);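 further: Shh protein binding to compounds spotted on small-molecule microarray slides; score combines spot fluorescence intensity with signal-to-noise across triplicate slides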
# Conditions: small-molecule microarray binding, 635 nm fluorescence; higher = more signal
row,Compound,composite z-score
1,COc1ccc(C(=O)Nc2ccc(CN3C(=O)[C@@]4(O[C@@H](CCn5cc([C@H](O)c6ccccc6)nn5)[C@H]([Si](C)(C)c5ccc(OC)cc5)[C@H]4C)c4ccccc43)cc2)cc1,1.51
2,O=C1c2ccccc2[C@@]2(Cc3ccccc3N(CCN3CCOCC3)C2=O)[C@H](c2ccc(CO)cc2)N1Cc1ccccc1,-0.613
3,CC[C@@H]1C=C(C(=O)O)[C@H](c2ccco2)N1S(=O)(=O)c1ccc(C)cc1,0.374
4,O=C1OCCC/C=C\[C@H]2OC34C=CCN(CCN5CCOCC5)C(=O)[C@H]3N(CCCO)C(=O)[C@@H]4C12 (some centres not stated),-0.165
5,COC(=O)[C@@]1(Cc2ccccc2)[C@H]2c3cc(C(=O)N4CCCC4)n(Cc4nc5ccccc5[nH]4)c3C[C@H]2CN1C(=O)c1ccccc1,-0.105
6,CC(C)c1ccc(NN2C(C(O)C(c3ccccc3)c3ccccc3)C=CC3C(=O)N(c4ccccc4)C(=O)C32)cc1 (configuration not stated),-0.0266
7,C#CCN(Cc1ccccc1Br)C(/C=C/c1ccccc1)CO (configuration not stated),-0.0683
8,O=C1C2C=CC(C(O)c3c(F)cccc3Cl)N(Nc3ccccc3)C2C(=O)N1c1ccccc1 (configuration not stated),-0.104
9,NC(=O)[C@@H]1[C@H]2C(=O)O[C@H](c3ccccc3)[C@H](c3ccccc3)N2[C@H](c2ccc(O)cc2)[C@@]12C(=O)Nc1ccc(C#CC3(O)CCCCCC3)cc12,-0.323
10,CCOC(=O)C[C@H]1[C@H](OC(=O)Cc2ccc3c(c2)OCO3)[C@@H](NC(=O)c2ccc3ccccc3c2)c2cc(OCCCO)ccc2N1C(=O)c1ccccc1,0.601
11,CN(C)C(=O)[C@]1(Cc2ccccc2N=[N+]=[N-])N=C(c2ccc(OCCCO)cc2)O[C@@H]1c1ccccc1,0.0763
12,COC(=O)c1c(CC[C@@H](CO)NC(=O)N[C@@H](C)Cn2cc(C3(O)CCCCC3)nn2)oc(C(C)=O)c1C(=O)OC,2.06
13,O=C1C2C=CC(C(O)c3ccc(F)cc3)N(Nc3ccccc3F)C2C(=O)N1c1ccccc1 (configuration not stated),-0.166
14,O=C(c1ccccc1)N1Cc2ccccc2[C@@H]2OC(c3ccc(OCCCO)cc3)=N[C@]2(Cc2ccccc2)C1=O,1.33
15,C=C(COC)/C(=C/C[C@H](OC(=O)c1ccncc1)c1ccc(OCCO)cc1)c1cnc2ccccc2c1,2.11
16,COCCOC(=O)N1C(=O)[C@@]2(c3cc(C#CCNC(N)=O)ccc31)[C@H](C(=O)NC[C@H](O)c1ccccc1)[C@H]1C(=O)O[C@H](c3ccccc3)[C@H](c3ccccc3)N1[C@@H]2c1ccccc1OCCO,1.08
17,COc1ccc([C@H]2C[C@H]3C(Br)=C[C@@H]2C(=O)[C@]32CO2)cc1,0.311
18,C=CCOC(=O)[C@@H]1[C@H]2C(=O)O[C@H](c3ccccc3)[C@H](c3ccccc3)N2[C@H](c2ccc(OCCOC(=O)[C@@H]3C[C@@H]4C(=O)N[C@@H](Cc5ccccc5)C(=O)N4[C@@H]3c3ccc(O)cc3)cc2)[C@@]12C(=O)Nc1ccc(I)cc12,2.22
19,O=C1OCC=C[C@H]2OC34C=CCN(c5ccc6ccccc6c5)C(=O)[C@H]3N(CCCCCCO)C(=O)[C@@H]4[C@@H]12 (some centres not stated),-0.749
20,[N-]=[N+]=Nc1ccccc1C[C@]1(C(N)=O)N=C(c2ccc(OCCCO)cc2)O[C@H]1c1ccccc1,-1.98
21,O=C1OCCC/C=C\[C@H]2OC34C=CCN(Cn5nnc6ccccc65)C(=O)[C@H]3N(CCO)C(=O)[C@@H]4C12 (some centres not stated),-0.533
22,COc1cc2c(cc1OC)CN(C(=O)[C@H]1[C@@H]3C(=O)O[C@@H](c4ccccc4)[C@@H](c4ccccc4)N3[C@@H](c3ccc(O)cc3)[C@]13C(=O)Nc1ccc(C#CC4=CCCCC4)cc13)CC2,1.07
23,Cc1ccc(S[C@]2(C(=O)NCC(C)C)CC(=O)N(Cc3cc(C(F)(F)F)cc(C(F)(F)F)c3)[C@@H]2c2ccc(CO)cc2I)cc1,-1.05
24,CCCC[C@@H]1C[C@H]1[C@@H](NC(=O)c1ccco1)c1ccc(C(=O)OC)cc1,-1.47
25,O=C1O[C@H](c2ccccc2)[C@H](c2ccccc2)N2[C@H]1[C@@H](C(=O)O)[C@]1(C(=O)Nc3ccc(C#CC4=CCCCC4)cc31)[C@H]2c1ccccc1OCCO,0.892
26,CC(=O)N1Cc2ccccc2C[C@@]2(COC(c3ccc(OCCCO)cc3)=N2)C1=O,0.504

# Tested on: not listed separately
# Assay: E. coli DRC41 culture turbidity changes, primary screen, E. coli filamentation inducer project, strain DRC41, OD650, 48 h (AID 1152);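 further: E. coli MC1000 strain DRC41 lacking acrAB efflux pump and sulA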
# Conditions: E. coli DRC41 (acrAB sulA), higher = more signal, called active from +8 up or from −8 down
row,Compound,z-score
1,C[N+](C)(C)CCCCNC(=O)[C@H]1C[C@H]2C(=O)N[C@@H](Cc3ccccc3)C(=O)N2[C@H]1c1ccc(O)cc1,0.274 (inactive)
2,[N-]=[N+]=NCc1ccccc1C[C@]1(C(=O)N2CCOCC2)N=C(c2ccc(OCCCO)cc2)O[C@H]1c1ccccc1N=[N+]=[N-],0.97 (inactive)
3,CC(=O)NCCCC[C@@H]1NC(=O)[C@@H]2C[C@H](C(=O)NCCCCN(C)C)[C@H](c3cccc(OCCO)c3)N2C1=O,0.522 (inactive)
4,COc1ccc(C(O)C2C=CC3C(=O)N(c4ccccc4)C(=O)C3N2Nc2ccc(C(C)C)cc2)cc1OCc1ccccc1 (configuration not stated),-3.31 (inactive)
5,[N-]=[N+]=Nc1ccccc1[C@H]1OC(c2ccc(OCCCO)cc2)=N[C@@]1(Cc1ccccc1)C(=O)O,0.409 (inactive)
6,O=C(NCc1ccccc1)[C@@]1(Cc2ccccc2)N=C(c2ccc(OCCCO)cc2)O[C@H]1c1ccccc1,0.179 (inactive)
7,CCOC1=C2C(CN(S(=O)(=O)c3ccc(C)cc3)C2c2ccc(C)cc2)C2C(=O)N(c3ccccc3)C(=O)C2C1 (configuration not stated),-0.0859 (inactive)
8,CCOC(=O)C[C@H]1[C@H](OC(=O)c2ccc(C(=O)c3ccccc3)cc2)[C@@H](NC(=O)c2ccc(-c3ccccc3)cc2)c2cc(OCCCO)ccc2N1C(=O)c1ccccc1,-0.948 (inactive)
9,COCCOC(=O)N1C(=O)[C@@]2(c3cc(C#Cc4ccc(OC)cc4)ccc31)[C@H](c1ccc(O)cc1)N1[C@H](c3ccccc3)[C@H](c3ccccc3)OC(=O)[C@H]1[C@@H]2C(=O)NC[C@H](O)c1ccccc1,0.72 (inactive)
10,COc1ccc(C(=O)O[C@H]2CC[C@]3(C)C4=C(CCC3C2(C)C)[C@]2(C)CC[C@H]([C@H](C)CCCC(C)C)[C@@]2(C)CC4)cc1 (some centres not stated),3.06 (inactive)
11,COc1ccc(C(=O)Nc2ccc(CN3C(=O)[C@@]4(O[C@@H](CCn5cc([C@H](O)c6ccccc6)nn5)[C@H]([Si](C)(C)c5ccc(OC)cc5)[C@H]4C)c4ccccc43)cc2)cc1,-0.203 (inactive)
12,O=C1c2ccccc2[C@@]2(Cc3ccccc3N(CCN3CCOCC3)C2=O)[C@H](c2ccc(CO)cc2)N1Cc1ccccc1,1.04 (inactive)
13,CC[C@@H]1C=C(C(=O)O)[C@H](c2ccco2)N1S(=O)(=O)c1ccc(C)cc1,-0.0046 (inactive)
14,O=C1OCCC/C=C\[C@H]2OC34C=CCN(CCN5CCOCC5)C(=O)[C@H]3N(CCCO)C(=O)[C@@H]4C12 (some centres not stated),-0.478 (inactive)
15,COC(=O)[C@@]1(Cc2ccccc2)[C@H]2c3cc(C(=O)N4CCCC4)n(Cc4nc5ccccc5[nH]4)c3C[C@H]2CN1C(=O)c1ccccc1,-1.31 (inactive)
16,CC(C)c1ccc(NN2C(C(O)C(c3ccccc3)c3ccccc3)C=CC3C(=O)N(c4ccccc4)C(=O)C32)cc1 (configuration not stated),-1.98 (inactive)

row,Compound,z-score
1,C#CCN(Cc1ccccc1Br)C(/C=C/c1ccccc1)CO (configuration not stated),-0.585 (inactive)
2,O=C1C2C=CC(C(O)c3c(F)cccc3Cl)N(Nc3ccccc3)C2C(=O)N1c1ccccc1 (configuration not stated),-0.0623 (inactive)
3,NC(=O)[C@@H]1[C@H]2C(=O)O[C@H](c3ccccc3)[C@H](c3ccccc3)N2[C@H](c2ccc(O)cc2)[C@@]12C(=O)Nc1ccc(C#CC3(O)CCCCCC3)cc12,-0.723 (inactive)
4,CCOC(=O)C[C@H]1[C@H](OC(=O)Cc2ccc3c(c2)OCO3)[C@@H](NC(=O)c2ccc3ccccc3c2)c2cc(OCCCO)ccc2N1C(=O)c1ccccc1,1.87 (inactive)
5,CN(C)C(=O)[C@]1(Cc2ccccc2N=[N+]=[N-])N=C(c2ccc(OCCCO)cc2)O[C@@H]1c1ccccc1,0.327 (inactive)
6,COC(=O)c1c(CC[C@@H](CO)NC(=O)N[C@@H](C)Cn2cc(C3(O)CCCCC3)nn2)oc(C(C)=O)c1C(=O)OC,-0.244 (inactive)
7,O=C1C2C=CC(C(O)c3ccc(F)cc3)N(Nc3ccccc3F)C2C(=O)N1c1ccccc1 (configuration not stated),-1.13 (inactive)
8,O=C(c1ccccc1)N1Cc2ccccc2[C@@H]2OC(c3ccc(OCCCO)cc3)=N[C@]2(Cc2ccccc2)C1=O,-0.672 (inactive)
9,C=C(COC)/C(=C/C[C@H](OC(=O)c1ccncc1)c1ccc(OCCO)cc1)c1cnc2ccccc2c1,-0.469 (inactive)
10,COCCOC(=O)N1C(=O)[C@@]2(c3cc(C#CCNC(N)=O)ccc31)[C@H](C(=O)NC[C@H](O)c1ccccc1)[C@H]1C(=O)O[C@H](c3ccccc3)[C@H](c3ccccc3)N1[C@@H]2c1ccccc1OCCO,-0.119 (inactive)
11,COc1ccc([C@H]2C[C@H]3C(Br)=C[C@@H]2C(=O)[C@]32CO2)cc1,0.834 (inactive)
12,C=CCOC(=O)[C@@H]1[C@H]2C(=O)O[C@H](c3ccccc3)[C@H](c3ccccc3)N2[C@H](c2ccc(OCCOC(=O)[C@@H]3C[C@@H]4C(=O)N[C@@H](Cc5ccccc5)C(=O)N4[C@@H]3c3ccc(O)cc3)cc2)[C@@]12C(=O)Nc1ccc(I)cc12,0.299 (inactive)
13,O=C1OCC=C[C@H]2OC34C=CCN(c5ccc6ccccc6c5)C(=O)[C@H]3N(CCCCCCO)C(=O)[C@@H]4[C@@H]12 (some centres not stated),-0.0903 (inactive)
14,[N-]=[N+]=Nc1ccccc1C[C@]1(C(N)=O)N=C(c2ccc(OCCCO)cc2)O[C@H]1c1ccccc1,-0.444 (inactive)
15,O=C1OCCC/C=C\[C@H]2OC34C=CCN(Cn5nnc6ccccc65)C(=O)[C@H]3N(CCO)C(=O)[C@@H]4C12 (some centres not stated),1.8 (inactive)
